Legend:
[1] = tested on: Vero E6 infected with SARS-CoV-2; test: morphology score (similarity to uninfected cells); higher = more like uninfected cells; details: 24 h
[2] = tested on: Vero E6 infected with SARS-CoV-2; test: SARS-CoV-2 infection rate relative to infected DMSO; higher = more infection, active = 60 or less; details: 24 h

C=CC(=O)Nc1cccc(Nc2nc(Nc3ccc(NC4CN(CCF)C4)cc3OC)ncc2C(F)(F)F)c1 (0.833333 µM) was tested, and the morphology score [1] was -0.356 and the SARS-CoV-2 infection rate [2] was 118% (inactive).

With C[C@@H](O)[C@H]1C(=O)N2C(C(=O)O)=C([C@H]3CCCO3)S[C@H]12 [faropenem] (10 µM) the morphology score [1] was 0.121 and the SARS-CoV-2 infection rate [2] was 92.5% (inactive).

C[C@](O)(COc1ccc(C#N)cc1)C(=O)Nc1ccc(C#N)c(C(F)(F)F)c1 [ostarine] (10 µM) was tested, and the morphology score [1] was 0.0725 and the SARS-CoV-2 infection rate [2] was 112% (inactive).

In the case of CCC(=O)NC[C@@H]1C[C@H]1c1cccc2c1CCO2 [tasimelteon] (10 µM), the morphology score [1] was 0.169 and the SARS-CoV-2 infection rate [2] was 98.5% (inactive).

For Nc1cc(-c2ccncc2)c[nH]c1=O [amrinone] (10 µM), the morphology score [1] was 0.00166 and the SARS-CoV-2 infection rate [2] was 112% (inactive).

C=C(C)[C@H]1CN[C@H](C(=O)O)[C@H]1CC(=O)O [kainic-acid] (10 µM) was tested, and the morphology score [1] was 0.338 and the SARS-CoV-2 infection rate [2] was 79% (inactive).

COc1cc([C@@H]2c3cc4c(cc3[C@@H](O[C@@H]3O[C@@H]5CO[C@@H](c6cccs6)O[C@H]5[C@H](O)[C@H]3O)[C@H]3COC(=O)[C@H]23)OCO4)cc(OC)c1O [teniposide] (10 µM) was tested, and the morphology score [1] was -0.0983 and the SARS-CoV-2 infection rate [2] was 111% (inactive).

For CCN(CC)CCO[C@H]1CC[C@@]2(C)C(=CC[C@@H]3[C@@H]2CC[C@]2(C)C(=O)CC[C@@H]32)C1 (0.833333 µM), the morphology score [1] was 0.234 and the SARS-CoV-2 infection rate [2] was 84% (inactive).

In the case of CCOC(=O)OC(C)OC(=O)[C@@H]1N2C(=O)[C@@H](NC(=O)[C@H](N)c3ccccc3)[C@H]2SC1(C)C (stereo partly drawn) [bacampicillin] (10 µM), the morphology score [1] was -0.0144 and the SARS-CoV-2 infection rate [2] was 114% (inactive).

Reference: the supplement of paper PMC13380429
